These results are taken from the supplement of paper PMC9446081.

Molecules are shown by their SMILES. Among all 39,000 compounds or so, about 220 (0.56%) showed activity. The sample as a whole holds a higher share of actives than the screen did. Values without a mark were called inactive.
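Further: Wild-type cells incubated without shaking, value is the mean of two biological replicates.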

This experiment relates to Escherichia coli K-12 BW25113. The experiment is described as follows: relative growth (OD600 normalised to plate interquartile mean) (fraction); higher = less growth inhibition, active = 0.2 or less. The settings on record: 50 µM; LB; incubation time: overnight (16-24 h).
In the case of `CCS(=O)(=O)Nc1ccc2c(c1)C(=O)N(C)[C@@H]1CC[C@@H](CC(=O)NCc3ccc(OC)cc3)O[C@@H]1CO2`, the relative growth is 1.01.

As to `C[C@@H]1CN([C@H](C)CO)C(=O)c2cccc(NS(=O)(=O)c3ccc(F)cc3)c2O[C@@H]1CN(C)S(=O)(=O)c1cn(C)cn1`, the relative growth was 0.99.

Regarding `C[C@H](CO)N1C[C@H](C)[C@H](CN(C)Cc2ccc(C(=O)O)cc2)Oc2ccc(NC(=O)CCCN(C)C)cc2C1=O`, the relative growth is 1.01.

With `CCOC(=O)c1c(C)cc(O)c(C=O)c1O`, the relative growth is 0.0424 (active).

For `CCCCC(O)c1ccccc1` (centres undefined), the relative growth was 0.973.

In the case of `Oc1ccc(Cl)c2cccnc12`, the relative growth is 0.0534 (active).

With `C[C@H](CO)N1C[C@H](C)[C@H](CN(C)C(=O)Nc2ccc(F)cc2)Oc2ncc(Br)cc2C1=O`, the relative growth was 0.974.

`COc1ccc(S(=O)(=O)N(C)C[C@H]2OCCCC[C@@H](C)Oc3ccc(NC(=O)Nc4ccc(F)cc4)cc3C(=O)N([C@H](C)CO)C[C@@H]2C)cc1`: the relative growth was 1.07.

As for `CCCCCCCCCCCCCCCC[N+](C)(C)Cc1ccccc1.[Cl-]`, the relative growth was 0.0933 (active).

`CN(C)CCCNC(=O)C[C@@H]1CC[C@@H]2[C@H](COc3ccc(NS(C)(=O)=O)cc3C(=O)N2C)O1`: the relative growth was 1.

Consider `Cc1noc(C)c1S(=O)(=O)N(C)C[C@H]1Oc2c(NS(=O)(=O)c3cn(C)cn3)cccc2C(=O)N([C@H](C)CO)C[C@@H]1C`, for which the relative growth was 0.992.

Regarding `COc1ccc(S(=O)(=O)Nc2ccc3c(c2)C(=O)N([C@@H](C)CO)C[C@@H](C)[C@H](CN(C)S(=O)(=O)c2cn(C)cn2)OCCCC[C@H](C)O3)cc1`, the relative growth is 0.989.

`C[C@@H]1CCCCO[C@H](CN(C)S(=O)(=O)c2ccccc2)[C@H](C)CN([C@@H](C)CO)C(=O)c2cc(NC(=O)Nc3ccc(C(F)(F)F)cc3)ccc2O1`: the relative growth was 1.

For the molecule `C[C@H](CO)N1C[C@H](C)[C@@H](CN(C)Cc2ccc(C(=O)O)cc2)OCCCC[C@H](C)Oc2ccc(NS(=O)(=O)c3ccc(F)cc3)cc2C1=O`, the relative growth was 0.967.

For the molecule `C[C@H]1CCCCO[C@@H](CN(C)Cc2ccc(C(=O)Nc3ccccc3N)cc2)[C@@H](C)CN([C@@H](C)CO)C(=O)c2cc(N(C)C)ccc2O1`, the relative growth is 0.998.

Consider `Cc1cc(C(=O)Nc2cccc3c2O[C@@H](CN(C)C(=O)Nc2ccc4c(c2)OCO4)[C@@H](C)CN([C@@H](C)CO)C3=O)n(C)n1`, for which the relative growth is 0.987.

In the case of `C[C@H]1CN([C@@H](C)CO)C(=O)c2cccc(NC(=O)Nc3ccccc3)c2O[C@@H]1CN(C)S(C)(=O)=O`, the relative growth was 0.991.

Turning to `COc1ccc(S(=O)(=O)N(C)C[C@H]2Oc3ccc(NS(=O)(=O)c4ccc(F)cc4)cc3C(=O)N([C@H](C)CO)C[C@H]2C)cc1`, the relative growth is 1.02.

As for `COc1c(N2CCNC(C)C2)c(F)cc2c(=O)c(C(=O)O)cn(C3CC3)c12` (centres undefined), the relative growth is 0.0431 (active).

Regarding `CCn1cc(C(=O)O)c(=O)c2cnc(N3CCCC3)nc21`, the relative growth was 1.09.

Consider `C[C@]1(C(=O)NCc2ccccc2)c2ccccc2C(=O)N(Cc2ccc(OC(F)(F)F)cc2)[C@H]1c1ccc(CO)cc1`, for which the relative growth is 0.983.

As to `Cl.N=C(N)n1cccn1`, the relative growth was 0.042 (active).

Take `CC[C@H]1OC(=O)[C@H](C)[C@@H](O[C@H]2C[C@@](C)(OC)[C@@H](O)[C@H](C)O2)[C@H](C)[C@@H](O[C@@H]2O[C@H](C)C[C@H](N(C)C)[C@H]2O)[C@](C)(O)C[C@@H](C)[C@@H]2N[C@@H](COCCOC)O[C@H]([C@H]2C)[C@]1(C)O`: the relative growth is 0.469.

Consider `CO/N=C(\C(=O)N[C@@H]1C(=O)N2C(C(=O)O)=C(CSC(=O)c3ccco3)CS[C@H]12)c1csc(N)n1`, for which the relative growth is 0.0342 (active).

With `CC1(C)SC2C(NC(=O)C(N)c3ccccc3)C(=O)N2C1C(=O)[O-].[Na+]` (centres undefined), the relative growth is 1.06.

For the molecule `CS(=O)(=O)NC[C@@H]1OC[C@@H]2CCN(C(=O)c3ccnnc3)C[C@@H]21`, the relative growth is 1.02.

Consider `CC(=O)N1C[C@@H]2C(=O)N(C)C3(CCN(S(=O)(=O)Cc4ccccc4)CC3)[C@H]2C1`, for which the relative growth is 0.958.

As to `CN(C)CCOC(c1ccccc1)c1ccccc1.Cn1c(=O)c2[nH]c(Cl)nc2n(C)c1=O`, the relative growth is 0.0491 (active).

On to `C[C@@H]1CCCCO[C@H](CN(C)C(=O)NC2CCCCC2)[C@@H](C)CN([C@H](C)CO)C(=O)c2cc(NS(=O)(=O)c3ccccc3)ccc2O1`, for which the relative growth is 0.983.

For `COc1cccnc1N`, the relative growth was 0.99.

For the molecule `CCOC(=O)CCC(=O)OC1C(OC2C(C)C(OC3CC(C)(OC)C(O)C(C)O3)C(C)C(=O)OC(CC)C(C)(O)C(O)C(C)C(=O)C(C)CC2(C)O)OC(C)CC1N(C)C` (centres undefined), the relative growth is 0.709.

Regarding `NCCCC[C@@H](N)C(=O)N[C@@H](Cc1c[nH]c2ccccc12)C(=O)N[C@@H](CCCCN)C(=O)O`, the relative growth is 0.994.

With `C[C@H]1CN([C@@H](C)CO)C(=O)c2cccc(NS(=O)(=O)c3cn(C)cn3)c2O[C@@H]1CN(C)S(=O)(=O)c1cccs1`, the relative growth was 1.01.

For `CCn1cc(C(=O)O)c(=O)c2cc(F)c(N3CCNCC3)nc21`, the relative growth is 0.049 (active).

For `O=C1C=CC(=O)N1`, the relative growth was 0.0291 (active).

Regarding `CC(C)NC(=O)N(C)C[C@@H]1Oc2c(NC(=O)C3CCOCC3)cccc2C(=O)N([C@@H](C)CO)C[C@H]1C`, the relative growth is 0.977.

With `COc1ccc(NC(=O)Nc2ccc3c(c2)C(=O)N([C@H](C)CO)C[C@@H](C)[C@@H](CN(C)CC2CCCCC2)OCCCC[C@@H](C)O3)cc1`, the relative growth is 0.984.

Turning to `C[C@@H]1CN([C@H](C)CO)C(=O)c2cc(NC(=O)c3ccncc3)ccc2O[C@@H](C)CCCCO[C@H]1CN(C)Cc1ccc(C(F)(F)F)cc1`, the relative growth was 1.

Turning to `COc1ccc2c3c(n(c2c1)C)[C@@H](CO)N(C[C@]13CN(C1)C(=O)CN1CCOCC1)C(=O)Nc1ccc(cc1)F`, the relative growth was 0.977.

For the molecule `C[C@H]1CN([C@@H](C)CO)C(=O)c2cc(NS(=O)(=O)c3cccs3)ccc2O[C@@H]1CN(C)Cc1ccc(Cl)c(Cl)c1`, the relative growth was 0.995.

In the case of `C[C@H]1CN([C@@H](C)CO)C(=O)Cc2cc(NC(=O)Nc3ccccc3)ccc2O[C@H]1CN(C)Cc1ccc(Oc2ccccc2)cc1`, the relative growth is 1.01.

In the case of `Cc1ccc(S(=O)(=O)N(C)C[C@H]2Oc3c(NC(=O)c4ccncc4)cccc3C(=O)N([C@@H](C)CO)C[C@H]2C)cc1`, the relative growth is 1.01.

For `CC[C@H]1OC(=O)[C@H](C)[C@@H](O[C@H]2C[C@@](C)(OC)[C@@H](O)[C@H](C)O2)[C@@H](C)[C@@H](O[C@H]2O[C@H](C)C[C@H](N(C)C)[C@H]2O)[C@](C)(O)C[C@@H](C)C(=O)[C@H](C)[C@@H](O)[C@]1(C)O`, the relative growth is 0.375.

`Nc1ncccc1O`: the relative growth is 1.03.

On to `CC(C)CNC(=O)C[C@H]1NCCNC1=O`, for which the relative growth is 0.923.

`Cn1cc(S(=O)(=O)N2CCN(c3ccc(F)cc3)CC2)c(=O)n(C)c1=O`: the relative growth is 1.01.

For the molecule `COc1ccc(S(=O)(=O)Nc2ccc3c(c2)C(=O)N([C@@H](C)CO)C[C@H](C)[C@H](CN(C)S(=O)(=O)c2ccc(C)cc2)O3)cc1`, the relative growth is 1.01.

Turning to `NC(=O)c1cc[n+](CC2=C(C(=O)O)N3C(=O)[C@@H](NC(=O)Cc4cccs4)[C@H]3SC2)cc1`, the relative growth is 1.04.

Turning to `Cl.NCCCC(=O)O` [gamma-AMINOBUTYRIC ACID HYDROCHLORIDE], the relative growth was 0.905.

Regarding `CC(CCC(=O)O)C1CCC2C3C(O)CC4CC(O)CCC4(C)C3CCC12C` (centres undefined), the relative growth was 1.01.

For the molecule `CC(=O)O`, the relative growth was 1.01.

As for `CC(C)NC(=O)Nc1ccc2c(c1)C(=O)N([C@@H](C)CO)C[C@H](C)[C@H](CN(C)CC1CCCCC1)OCCCC[C@H](C)O2`, the relative growth is 1.01.

Regarding `COc1ccc(Cc2cnc(N)nc2N)cc1OC`, the relative growth is 0.0502 (active).

Regarding `CC[C@H]1OC(=O)[C@H](C)[C@@H](O[C@H]2C[C@@](C)(OC)[C@@H](O)[C@H](C)O2)[C@H](C)[C@@H](O[C@@H]2O[C@H](C)C[C@H](N(C)C)[C@H]2O)[C@](C)(O)C[C@@H](C)C(=O)[C@H](C)[C@@H](O)[C@]1(C)O`, the relative growth was 0.0484 (active).

As for `CS(=O)(=O)c1cc(F)ccc1N`, the relative growth is 0.965.

Take `O=C(C[C@H]1C[C@H]2c3cc(NS(=O)(=O)c4ccc(F)cc4)ccc3O[C@H]2[C@H](CO)O1)NCc1ccccn1`: the relative growth is 0.998.

For `O=c1[nH]c(=O)n([C@H]2C[C@H](O)[C@@H](CO)O2)cc1CO`, the relative growth is 1.04.

Turning to `CO/N=C(\C(=O)N[C@@H]1C(=O)N2C(C(=O)O)=C(C[n+]3ccn4ncccc43)CS[C@H]12)c1nsc(N)n1`, the relative growth is 0.0425 (active).

On to `O=C(Oc1ccc(Cl)cc1)c1sc2ccccc2c1Cl`, for which the relative growth was 1.05.

On to `NCC1OC(OC2C(N)CC(N)C(OC3OC(CO)C(O)C(N)C3O)C2O)C(N)CC1O` (centres undefined), for which the relative growth was 0.0445 (active).

On to `CC(C)(C)OC(=O)N1CCC(N)CC1`, for which the relative growth is 0.98.

As to `C[C@H]1CCCCO[C@H](CN(C)C(=O)Nc2ccc(F)cc2)[C@@H](C)CN([C@@H](C)CO)C(=O)c2cc(NS(=O)(=O)c3ccc(Cl)cc3)ccc2O1`, the relative growth is 0.987.

Consider `CC(C)(O/N=C(\C(=O)N[C@@H]1C(=O)N2C(C(=O)O)=C(C[n+]3ccccc3)CS[C@H]12)c1csc(N)n1)C(=O)O`, for which the relative growth was 0.0433 (active).

As to `C[C@@H]1CN([C@H](C)CO)S(=O)(=O)c2ccc(C#CC3(O)CCCC3)cc2O[C@H]1CN(C)C(=O)Nc1cccc(F)c1`, the relative growth is 1.

`COc1ccc([Si](C)(C)[C@H]2[C@H](CCOC(=O)NCCCCCC(=O)NO)O[C@]3(C(=O)N(Cc4cccc(N5CCCCC5=O)c4)c4ccccc43)[C@@H]2C)cc1`: the relative growth is 1.02.

On to `O=C(O)c1cnc(N2CCCC2)nc1`, for which the relative growth was 1.03.

For `Cn1c(=O)[nH]c(=O)c2c1nc(N1CCN(CC(N)=O)CC1)n2C/C=C/c1ccccc1`, the relative growth is 0.988.

In the case of `C[C@@H]1CN([C@H](C)CO)C(=O)c2cc(NS(=O)(=O)c3ccccc3)ccc2O[C@@H](C)CCCCO[C@H]1CN(C)Cc1ccc(C(F)(F)F)cc1`, the relative growth is 1.07.

With `C[C@@H](O)c1cccc(C(F)(F)F)c1`, the relative growth was 0.986.
